Assay outcomes from PubChem BioAssay.
Rows were chosen to be rich in hits. Some 1.4% of all compounds tested hit in one or more screens of this group.
AmpC inh detg – AmpC beta-lactamase inhibition with detergent present; P00811; AmpC hydrolysis of nitrocefin, absorbance 480 nm, 0.01% Triton; Potency, µM (highest dose often 114 µM), hits mostly inhibitors; 370,000 compounds, 0.041% hits; AID 485294; also: nearly all actives have a fitted effect of over 25% in size
Target sequence (P00811 whole entry, looked up): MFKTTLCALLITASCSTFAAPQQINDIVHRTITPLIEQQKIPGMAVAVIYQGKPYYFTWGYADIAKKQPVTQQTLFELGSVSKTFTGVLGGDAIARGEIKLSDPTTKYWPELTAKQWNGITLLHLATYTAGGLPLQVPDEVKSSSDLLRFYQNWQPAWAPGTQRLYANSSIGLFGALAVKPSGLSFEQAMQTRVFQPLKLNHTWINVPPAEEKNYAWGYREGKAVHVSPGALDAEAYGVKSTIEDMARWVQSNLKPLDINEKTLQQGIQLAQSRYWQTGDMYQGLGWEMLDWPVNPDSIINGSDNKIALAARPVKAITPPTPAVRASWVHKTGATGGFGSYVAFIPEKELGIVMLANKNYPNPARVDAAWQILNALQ
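AmpC (5.3 nM in the dispensed reagent) in 20 mM phosphate pH 7.0 with 0.01% (detergent screen) or 0.0001% Triton X-100 was preincubated with compounds for 15 min at room temperature. Nitrocefin was then added from an 800 uM solution, and hydrolysis was followed at 480 nm.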
AmpC inh no detg – blocks E. coli AmpC beta-lactamase in detergent-free assay; 330,000 compounds, 0.52% hits; Potency, µM (top dose mostly 57.1 µM), usual class: inhibitors; AID 485341; AmpC nitrocefin hydrolysis, absorbance 480 nm, 0.0001% Triton; P00811; also: nearly all actives have a fitted effect of over 20% in size
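AmpC (5.3 nM in the dispensed reagent) in 20 mM phosphate pH 7.0 with 0.01% (detergent screen) or 0.0001% Triton X-100 was preincubated with compounds for 15 min at room temperature. Nitrocefin was then added from an 800 uM solution, and hydrolysis was followed at 480 nm.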
RE007 growth inh – less growth of the S. pombe RE007 Vpr strain; Potency, µM (highest dose often 92.2 µM), hits mostly inhibitors; S. pombe RE007 Vpr strain, BacTiter-Glo ATP luminescence, 24 h; 360,000 compounds, 0.21% hits; AID 651644; active = well fitted falling curve with a large enough effect; inconclusive = small, poorly fitted or top-dose-only effect; inactive = no such curve, though single readings can be large or run the other way; also: nearly all actives have a fitted effect of over 50% in size
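Fission yeast strain RE007, carrying one chromosomally integrated HIV-1 vpr copy, was seeded at OD 0.01 in PMG+AL medium with 23 nL pinned compound. After 24 h at 30 °C and 99% humidity, viability was read by BacTiter-Glo luminescence.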
TbPYK inhibitor – blocks Trypanosoma brucei pyruvate kinase; Q57TT1; TbPYK enzyme, Kinase-Glo Plus ATP luminescence, 45 min; Potency, µM (series often up to 76.8 µM), most hits filed as inhibitors; 410,000 compounds, 0.12% hits; also: nearly all actives have a fitted effect of over 50% in size
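T. brucei PYK with substrate was exposed to pin-transferred compounds across a concentration series, then started with 130 uM ADP (final). After 45 min at room temperature, Kinase-Glo Plus luminescence was read, normalized and curve-fitted.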
Giardia FBPA inh – inhibitors of Giardia lamblia fructose-1,6-bisphosphate aldolase. A8B2U2. Potency, µM (series often up to 59.6 µM), hits mostly inhibitors. AID 2451. purified Giardia FBPA. 290,000 compounds, 0.71% hits; also: nearly all actives have a fitted effect of over 55% in size
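40 nM FBPA preincubated 10 min at RT with compound (up to 57.5 uM final), then substrate plus GAPDH/TPI/NAD/arsenate coupling and diaphorase/resazurin added. Fluorescence read after 20 min at RT, 525/598 nm.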
LmPK inh – inhibitors of Leishmania mexicana pyruvate kinase; Q27686; purified LmPK, Kinase-Glo ATP luminescence, 1 h; Potency, µM (doses to about 57.5 µM), most hits filed as inhibitors; 290,000 compounds, 0.37% hits; AID 1721
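ATP generated from ADP (0.1 mM) and PEP (0.5 mM) by 0.1 nM LmPK over 1 h at room temperature (pH 7.2 imidazole buffer) was detected by coupled luciferase luminescence. Values were normalized to uninhibited and no-enzyme wells.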
Hits are given with their value; i = inactive; ? = inconclusive; nt = no result given; [ ] = another dose, or the depositor's remark. Unless noted, calls follow the shape of the dose curve; as a rule, active = well fitted curve in the direction sought with a large enough effect; inconclusive = small, poorly fitted or top-dose-only effect, or another doubt; inactive = no such curve, though single readings can be large; an effect the other way counts as inactive or inconclusive.

SMILES | AmpC inh detg | AmpC inh no detg | RE007 growth inh | TbPYK inhibitor | Giardia FBPA inh | LmPK inh
O=C(Nc1ccc(Cl)cn1)c1ccccc1F | i | nt | i | i | i | 22µM
O=C(/C=C/c1c[nH]c2ccccc12)c1ccccc1 | i | 16µM | ? | i | i | i
Cc1ccccc1CS(=O)(=O)c1nnc([C@H](CC(C)C)NC(=O)OC(C)(C)C)o1 | 14µM | ? | i | i | i | i
CC1CCn2c(nc3cc(C(=O)NCc4ccc(OC(C)C)cc4)ccc32)C1 (stereo not drawn) | i | nt | nt | i | nt | nt
COc1ccc(S(=O)(=O)N2Cc3ccccc3CC2C(=O)Nc2cccc(C)c2)cc1OC (stereo not drawn) | i | nt | nt | i | nt | nt
Cc1ccc(NC(=O)Cc2ccc(-n3c(C)nc4cccnc43)cc2)c(Cl)c1 | i | nt | nt | i[15.4 µM] | nt | nt
COc1cc(NC(=O)CC2C(=O)N(c3ccc(Cl)cc3)C(=O)N2Cc2cccs2)cc(OC)c1 (stereo not drawn) | i | nt | nt | i | nt | nt
Cc1ccccc1CSCC1Nc2ccc(C(=O)NCCc3ccccc3)cc2NC1=O (stereo not drawn) | nt | nt | 32µM | ? | nt | nt
O=C(O)c1ccccc1NS(=O)(=O)c1cccc(C(F)(F)F)c1 | ? | i | i | i | ? | i
N#CC1=C2SCN(c3ccccc3)CN2C(=O)CC1c1ccccc1Cl (stereo not drawn) | i | i | i | ? | ? | i
COC(=O)C1=C(C)NC(C)=C(C(=O)O[C@H]2CCN(Cc3ccccc3)C2)C1c1cccc([N+](=O)[O-])c1 (stereo partly drawn) | nt | nt | nt | i | nt | nt
Nc1nc(-c2cccnc2)nc(N2CCCCC2)n1 | ? | i | i | i | i | i
CCn1c(C(=O)N2CCCC(C(=O)NCCc3ccc(C)cc3)C2)cc2sccc21 (stereo not drawn) | i | i | i | 35µM | i | i
COc1cc(OC)cc(C(=O)Nc2ccc(-n3cnnn3)c(C)c2)c1 | ? | i | i | i | i | 14µM
CCOC(=O)N1CCC(NC(=O)c2ccc3c(c2)N(Cc2ccc(F)cc2)C(=O)c2ccccc2S3=O)CC1 (stereo not drawn) | i | nt | nt | i | nt | nt
CCCCc1c(-c2cccc(Cl)c2)ncn1CCc1ccccc1OC | nt | nt | 45µM | i | nt | nt
CCc1ccc(S(=O)(=O)ON2C(=O)c3ccccc3C2=O)cc1 | 35.5µM | i[2.29 µM] | i | ? | i | i
CC(C)c1cc[n+](-c2nc([O-])sc2C=O)cc1 | i | i | i | 28µM | ? | i
CCCn1c(CCC(=O)Nc2cc(Cl)c(OC)cc2OC)nc2cccnc21 | i | nt | nt | i | nt | nt
CCOc1ccc(CCNC(=O)c2ccc(-c3nc(COc4ccc(C)cc4)c(C)o3)cc2)cc1 | i | nt | nt | i | nt | nt
Cc1cc(SCC(=O)c2cccs2)nc2c(C)cccc12 | ? | i | i | i | i | i
O=C(O)c1ccc(N/N=C/c2ccc3nccnc3c2)cc1 | i | i | ? | ? | i | 16µM
Cc1cccc(OCc2nc(C#N)c(NCCN(C)C)o2)c1 | i | 2.2µM | i | i | i | i
COc1ccc(-c2n[nH]c(=S)n2-c2ccc3c(c2)OCCO3)cc1 | i | i | i | ? | i | ?
Cc1ccc(C23CC4CC(CC(C(=O)N5CCN(C)CC5)(C4)C2)C3)cc1 | i | i | i | i | i | i
SMILES | AmpC inh detg | AmpC inh no detg | RE007 growth inh | TbPYK inhibitor | Giardia FBPA inh | LmPK inh
COc1ccc(CCNC(=O)CCCn2c(=O)c3ccccc3n(Cc3ccccc3)c2=O)cc1OC | i | nt | nt | i | nt | nt
NC(=O)c1ccsc1NC(=O)c1nc(-c2ccccc2)n(-c2ccccc2)n1 | i | 4µM | i | i | i | i
COc1ccc(-n2c(C)nn(C)c2=O)cc1 | i | i | i | i | i | i
O=C1Nc2ccccc2Oc2cc(Oc3cccc(Cl)c3)ccc21 | i | nt | nt | i | nt | nt
COc1ccc(OC)c(N(CC(=O)N2CCCCC2)S(=O)(=O)c2ccc(OC)c(OC)c2)c1 | i | i | i | i | i | i
CCCNC(=O)Cn1sc2nc(C)cc(C)c2c1=O | 79µM | ? | ? | ? | i | ?
Cc1cc(-c2ccccc2)nc(N/N=C/c2ccc(O)cc2)n1 | i | i | i | i | nt | nt
O=C(O)c1cccc(COc2ccc3c(c2)CCC3)c1 | i | i | i | i | ? | ?
COc1cccc(NS(=O)(=O)c2ccc3[nH]cc(C(=O)NCCc4ccc(C)cc4)c(=O)c3c2)c1 | i | 6.3µM | nt | i | nt | nt
CCOC(=O)C1=C(C)N(c2ccccc2)C(=O)/C1=C\c1ccc(O)c(OC)c1 | i | i | i | i | 17.7µM | ?
COc1cc(SC)ccc1C(=O)NNC(=O)c1cc(C)oc1C | i | i | 13µM | ? | nt | nt
Cc1ccccc1NC(=O)C1CCCN(S(=O)(=O)c2cccc3cccnc23)C1 (stereo not drawn) | ? | 5µM | i | i | i | i
c1ccc(-c2noc(-c3ccc4c(c3)OCO4)n2)nc1 | i | ? | ? | 11µM | i | 3.2µM
Cc1cc(C)cc(NC(=O)c2ccc3c(c2)nnn3C2CCCC2)c1 | i | nt | nt | i | nt | nt
O=C1CCCC(=NNC(=O)c2cc3ccccc3cc2O)C1 | nt | 32µM | i | i | nt | nt
CCOC(=O)C(C)Oc1cccc2c(=O)n(CC(=O)Nc3cccc(OC)c3)ccc12 (stereo not drawn) | ? | 7.1µM | i | i | i | i
Cc1ccc(OCc2nc3ccccc3[nH]2)cc1 | ? | i | i | i | i | ?
Cc1ccnc2nc(C(=O)Nc3ccc4c(c3)OCO4)nn12 | ? | i | i | i | i | 16µM
CSCC[C@H](NC(=O)[C@@H](Cc1ccc(O[S+](=O)([O-])O)cc1)NC(=O)[C@H](N)CC(=O)O)C(=O)NCC(=O)N[C@@H](Cc1c[nH]c2ccccc12)C(=O)N[C@H](CCSC)C(=O)N[C@H](CC(=O)O)C(=O)N[C@@H](Cc1ccccc1)C(N)=O | nt | nt | nt | i | nt | nt
CC(C)[C@@H](N)C(=O)O | nt | nt | nt | i | i | nt
Cc1ccc(C)c(-c2csc(NC(=O)C3=COCCO3)n2)c1 | i | i | 25µM | i | nt | nt
Cc1ccccc1CNC(=O)c1cc2cc(S(=O)(=O)N3CCCCC3)ccc2n1C | i | nt | nt | i | nt | nt
